Assay [1] can be described thus: AP1 Signaling Pathway (AID 357).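 Note: ME-180 reporter cells stimulated with EGF at its EC50 level; % is set by controls: 0 for no effect and ±100 for the full control effect.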 The conditions noted are these: ME-180 AP-1-bla reporter, EGF-induced, beta-lactamase ratio, 5 h. Summed up: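 AP-1-bla ME-180 cells, Opti-MEM + 0.5% dialyzed FBS, plated overnight 37 °C. Cpd titration + EC50 EGF, 5 h 37 °C. CCF4 2.5 h RT; ex 405, em 460/530 ratio → %activity, AC50.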
For assay [2], the target named is Cytochrome P450 1A2 (Homo sapiens) (UniProt P05177). Kind of assay: p450-cyp1a2 (AID 410; calls by dose curve;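 note: -100% = full effect of reference inhibitor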). Summed up: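 Read-out is luminescence from luciferin produced by CYP1A2 demethylation of Luciferin-ME (100uM, at Km). Detection reagent stopped the 60 min NADPH-dependent reaction; signals were normalized to 57 uM furafylline.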
Assay [3] in a line: NFAT Signaling Pathway (AID 444).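 Note: carbachol stimulus at about its EC50 of 1 µM final; % is set by controls: 0 for no effect and ±100 for the full control effect.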 The note with it: Jurkat NFAT-bla M1, carbachol, beta-lactamase ratio, 5 h; at 7.69 µM (top of the series) unless noted. Summed up: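 Read-out: CCF4 FRET ratio (460 nm/530 nm) after 1 h RT dye loading, used for %activity and AC50 from titration series. Cells: Jurkat NFAT-β-lactamase/M1 line, treated with compound plus 1 uM carbachol for 5 h, 37 °C.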

Assay [4] can be described thus: Stat Signaling Pathway (AID 446).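 Note: ME-180 cervical cancer cells given 40 pM IL-6 alongside compound; SIE-controlled beta-lactamase reporter measured as 460/530 nm FRET emission ratio; % is set by controls: 0 for no effect and ±100 for the full control effect.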 The note with it: ME-180 SIE beta-lactamase reporter, IL-6 stimulated, 5 h. In a few lines:
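Overnight-plated ME-180 cells bearing a STAT Inducible Element beta-lactamase reporter; 5 h co-exposure to compound and 40 pM IL-6; values normalized to 300 pM IL-6 and 125 nM JAK inhibitor controls.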

Assay [5] concerns the target Glucocorticoid receptor (Homo sapiens) (UniProt P04150). Kind of assay: GR-GFP Redistribution (AID 450;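 active = compounds whose dose series gives a full or clear partial fitted curve of increased nuclear translocation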; note: potency is the fitted concentration of half-maximal effect). The conditions noted are these: U2OS GR-GFP nuclear translocation, laser cytometry, 2 h.
For assay [6] the target is unchanged. The assay is described as follows: GR-EFC Redistribution (AID 451; calls by dose curve; note: potency is the fitted concentration of half-maximal effect). The note with it: CHO-K1 GR-EFC translocation, beta-gal luminescence, 2 h. In a few lines:
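Translocation of GR-ED fusion to nuclear EA restores b-gal, read by luminescence after 1 h room-temperature detection. Engineered CHO-K1 biosensor cells, 1,000/well, exposed 2 h at 37 C to titrations up to 46 uM final.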

In assay [7] the target is Mitogen-activated protein kinase 10 (Mus musculus) (UniProt Q61831). The assay is described as follows: JNK3 AlphaScreen Assay (AID 530).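 Note: kinase came from lysate of stimulated human HepG2 cells; signal reports phosphorylation of biotinylated GST-cJun 1-79 at Ser73 with 10 µM ATP; % is set by controls: 0 for no effect and ±100 for the full control effect.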 Summed up: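 Kinase buffer: 20 mM Tris-HCl pH 7.6, 10 mM MgCl2, 1 mM DTT, 0.1 mM Na3VO4, 0.01% Tween-20; ATP 10 uM. Substrate biotin-GST-cJun(1-79), enzyme from activated HepG2 lysates. Detection by Ser73 phospho-antibody AlphaScreen.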
On the technique in general: Alpha assays give light when donor and acceptor beads are brought close together.

Assay [8] concerns the target 3',5'-cyclic-AMP phosphodiesterase 4B (Homo sapiens) (UniProt Q07343). Kind of assay: qHTS Assay for Inhibitors of PDE-IV (AID 607; active = well fitted activation curve with a large enough effect in the main read-out, with a control signal flat, not every such curve was filed as active; note: % of control where 0% means no effect). In a few lines:
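Live HEK293 cells with a modified cyclic nucleotide-gated (CNG) channel report intracellular cAMP via membrane-potential dye fluorescence (ex 535/em 590 nm). Endogenous PDE-IV was targeted. Compounds were tested at up to 22.9 uM final; RO 20-1724 100 uM served as control.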
On the technique in general: In qHTS, concentration-response curves come from the screen itself.

For assay [9], the target named is Lysosomal acid glucosylceramidase (Homo sapiens) (UniProt P04062). Kind of assay: Glucocerebrosidase-p2 (AID 348; in the data active = potency below about 10 µM; note: potency is the fitted concentration of half-maximal effect). The conditions noted are these: purified GBA, blue fluorogenic substrate, 40 min. Summed up:
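Normal human glucocerebrosidase (0.2 nM) with blue fluorogenic substrate (80 uM final) in citrate/phosphate pH 5.9 with 10mM sodium taurocholate, 0.01% tween-20; 40 min RT, NaOH/glycine stop; fluorescence Ex 365/Em 440; AC50 from a titration from 0.6 nM upwards.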

A short description of assay [10]: qHTS Assay for Identification of Small Molecule Agonists for Hypoxia Response Element Signaling Pathway (AID 914; active = well fitted activation curve with a large enough effect in the signal ratio, with a control signal flat, not every such curve was filed as active; the % refers to the signal ratio; note: potency is the fitted concentration of half-maximal effect). The note with it: ME-180 (cervical carcinoma) HRE-bla reporter, beta-lactamase ratio, CoCl2, 17 h; activation: active compounds read high. Summed up:
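A beta-lactamase reporter under hypoxia response element control in ME-180 cells served as the system. Compound titrations plus EC50 CoCl2 ran 17 h at 37 degrees Celsius; AC50 values were fitted from %Activity.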

In assay [11] the target is Guanine nucleotide-binding protein G(i) subunit alpha-1 (Homo sapiens) (UniProt P63096). The assay is described as follows: qHTS Assay for Inhibitors of RGS12 GoLoco Motif Activity (Green Fluorophore) (AID 879; active = well fitted curve in the direction sought with a large enough effect; an effect the other way counts as inactive or inconclusive;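 note: 0% = labeled peptide with Gαi1 and full inhibition = labeled peptide alone without protein; negative values mean loss of peptide binding seen as reduced polarization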). Summed up: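 A drop in FITC polarization marked displacement of the FITC-tagged RGS12 GoLoco peptide (10 nM) from Gαi1 (50 nM). Compounds were incubated 10 min at room temperature in Tris pH 7.5 buffer containing 150 mM NaCl, 0.1 mM GDP and 0.05% NP40; unlabeled peptide titration served as control.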

In assay [12] the target is Cytochrome P450 3A4 (Homo sapiens) (UniProt P08684). The assay is described as follows: qHTS Assay for Activators of Cytochrome P450 3A4 (AID 885; active = well fitted curve in the direction sought with a large enough effect; an effect the other way counts as inactive or inconclusive; note: nearly all actives have a fitted effect of over 65% in size). In a few lines:
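Using 20nM recombinant human CYP3A4 in potassium phosphate (200mM), substrate Luciferin-PPXE at 25uM, luminescent luciferin detection followed a 60-min RT NADPH reaction; data scaled to 57 uM ketoconazole.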

Assay [13] can be described thus: qHTS Assay for Identification of Small Molecule Agonists for Thrombopoietin (TPO) Signaling Pathway (AID 917; active = well fitted curve in the direction sought with a large enough effect; an effect the other way counts as inactive or inconclusive; note: % is set by controls: 0 for no effect and ±100 for the full control effect). In a few lines: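 Stimulation at the TPO EC50 (26 pM final) was used to detect activators. Ba/F3 mouse cells bearing human TPO receptor and a luciferase reporter under the Glycoprotein IIb promoter were exposed to compounds for 24 hrs at 37 C.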
The target in assay [14] is Muscarinic acetylcholine receptor M1 (Rattus norvegicus) (UniProt P08482). The assay is described as follows: qHTS Assay for Antagonists of Acetylcholine Muscarinic M1 Receptor: Measurement of IP-One Response (AID 944; active = well fitted curve in the direction sought with a large enough effect; an effect the other way counts as inactive or inconclusive; note: nearly all actives have a fitted effect of over 75% in size). Summed up:
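Antagonism was measured as loss of carbachol-driven (EC80) IP1 accumulation in CHO cells carrying rat M1, using a homogeneous IP-One TR-FRET kit read at 620 and 665 nm.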

For assay [15], the target named is Pyruvate kinase (Leishmania mexicana) (UniProt Q27686). The assay is described as follows: qHTS Validation Assay for Inhibitors of Leishmania Mexicana Pyruvate Kinase (AID 945; active = well fitted curve in the direction sought with a large enough effect; an effect the other way counts as inactive or inconclusive;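 note: 0% = DMSO only neutral control wells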). Summed up:
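Compounds are tested as eight-point concentration series. Reactions contain 0.2 nM LmPYK E451W, 0.5 mM PEP, 0.1 mM ADP, 7 mM MgCl2 and 50 mM KCl at pH 7.2, run 1 h at room temperature, then read by PKLight luminescence.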

Assay [16] addresses Pyruvate kinase PKM (Homo sapiens) (UniProt P14618). The assay is described as follows: qHTS Assay for Activators of Human Muscle Pyruvate Kinase (AID 954; active = well fitted curve in the direction sought with a large enough effect, not every such curve was filed as active;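 note: 0% = uninhibited enzyme and -100% = no enzyme or full thiadiazolimine inhibition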). In a few lines:
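Screening used highly purified human pyruvate kinase M2 under submaximal activity, with PEP at its Km and ADP below Km. After an hour at room temperature, ATP was read by luciferase luminescence.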

The target of assay [17] is Alpha-galactosidase A (Homo sapiens) (UniProt P06280). Kind of assay: Counterscreen for Glucocerebrosidase Inhibitors: qHTS Assay for Human alpha-Galactosidase at pH 4.5 (AID 992; active = well fitted curve in the direction sought with a large enough effect; an effect the other way counts as inactive or inconclusive; note: 0% is about no effect). Summed up: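 Each compound is preincubated briefly with 2 nM enzyme before substrate addition (80 uM); plates then sit 20 min at ambient temperature, are quenched with 1M NaOH/1M glycine, and read fluorometrically.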

The target in assay [18] is alpha-glucosidase (Oryza sativa, rice) (UniProt Q653V4). The assay is described as follows: Counterscreen for Glucocerebrosidase Inhibitors: qHTS Assay for Rice alpha-Glucosidase at pH 5.0 (AID 997; active = well fitted curve in the direction sought with a large enough effect; an effect the other way counts as inactive or inconclusive;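 note: 0% = full activity with enzyme and -100% = basal without enzyme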). Summed up: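 Endpoint fluorogenic assay at pH 5.0: compounds (0.7 nM to 77 uM) titrated against 4 nM rice enzyme and 400 uM 4-MU-alpha-glucoside for 20 min at room temperature; NaOH/glycine stop, read ex 365/em 440 nm, Hill-fitted AC50.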

Assay [19] deals with Cytochrome P450 2C9 (Homo sapiens) (UniProt P11712). The assay is described as follows: qHTS Assay for Inhibitors and Substrates of Cytochrome P450 2C9 (AID 883; active = well fitted curve in the direction sought with a large enough effect; an effect the other way counts as inactive or inconclusive; note: % is set by controls: 0 for no effect and ±100 for the full control effect; nearly all actives have a fitted effect of over 60% in size). In a few lines:
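Inhibition of CYP2C9 is scored as loss of luminescence, with 57uM sulphaphenazole defining 100% inhibition. Substrate Luciferin-H is used at 100uM, equal to its KM; enzyme at 10nM in 25mM KPO4, 60 min at 37C with NADPH regeneration.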

Assay [20] addresses Cytochrome P450 2C19 (Homo sapiens) (UniProt P33261). The assay is described as follows: qHTS Assay for Inhibitors and Substrates of Cytochrome P450 2C19 (AID 899; active = well fitted curve in the direction sought with a large enough effect; an effect the other way counts as inactive or inconclusive; note: % is set by controls: 0 for no effect and ±100 for the full control effect; nearly all actives have a fitted effect of over 60% in size). In a few lines: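 5nM enzyme + 10uM Luciferin-H EGE (=KM), 50mM KPO4; cpd pin-transferred, 10 min 37C; NADPH regen, 60 min 37C; stopped w/ luciferin detection reagent, 20 min; luminescence. Normalized to 57uM ketoconazole (AC100).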

Where [21] appears, read: at 7.69 µM (top of the series) unless noted.

Where “and” joins values, the source holds several entries; their conditions need not be identical. Equal values may be shown once. Unmarked numbers belong to inactive results. Inconclusive results are not listed. Calls of active or inactive are those of the source. Unless noted, calls come from the whole dose curve; as a rule, active = well fitted curve in either direction with a large enough effect (not every such curve was filed as active); inconclusive = small, poorly fitted or top-dose-only effect, or another doubt; inactive = flat fitted curve, though single readings scatter.

Guanine nucleotide-binding protein G(i) subunit alpha-1 (Homo sapiens), sequence (P63096 whole entry, looked up): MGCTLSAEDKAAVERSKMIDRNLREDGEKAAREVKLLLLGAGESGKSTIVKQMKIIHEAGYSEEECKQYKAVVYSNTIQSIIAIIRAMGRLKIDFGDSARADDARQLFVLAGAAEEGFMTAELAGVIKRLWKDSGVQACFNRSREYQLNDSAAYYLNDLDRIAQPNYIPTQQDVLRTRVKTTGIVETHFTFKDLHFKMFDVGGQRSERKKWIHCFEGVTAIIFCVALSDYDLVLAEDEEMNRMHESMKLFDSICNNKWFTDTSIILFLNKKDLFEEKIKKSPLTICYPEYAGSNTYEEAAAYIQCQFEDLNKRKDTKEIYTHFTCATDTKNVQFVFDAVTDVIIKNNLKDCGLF
Pyruvate kinase (Leishmania mexicana), sequence (Q27686 2-499 E452W): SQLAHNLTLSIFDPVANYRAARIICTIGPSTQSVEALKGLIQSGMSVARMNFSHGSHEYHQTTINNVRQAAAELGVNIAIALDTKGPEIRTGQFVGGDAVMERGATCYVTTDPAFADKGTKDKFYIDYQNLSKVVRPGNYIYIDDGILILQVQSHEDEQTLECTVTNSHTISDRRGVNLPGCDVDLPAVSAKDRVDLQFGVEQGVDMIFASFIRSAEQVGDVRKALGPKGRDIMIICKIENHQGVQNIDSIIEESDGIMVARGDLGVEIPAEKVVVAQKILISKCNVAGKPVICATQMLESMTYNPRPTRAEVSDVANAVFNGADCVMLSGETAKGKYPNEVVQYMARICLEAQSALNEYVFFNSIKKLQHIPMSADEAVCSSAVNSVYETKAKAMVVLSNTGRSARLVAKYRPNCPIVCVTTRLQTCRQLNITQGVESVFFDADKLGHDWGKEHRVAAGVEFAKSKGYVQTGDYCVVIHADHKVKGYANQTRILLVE
Muscarinic acetylcholine receptor M1 (Rattus norvegicus), sequence (P08482 whole entry, looked up): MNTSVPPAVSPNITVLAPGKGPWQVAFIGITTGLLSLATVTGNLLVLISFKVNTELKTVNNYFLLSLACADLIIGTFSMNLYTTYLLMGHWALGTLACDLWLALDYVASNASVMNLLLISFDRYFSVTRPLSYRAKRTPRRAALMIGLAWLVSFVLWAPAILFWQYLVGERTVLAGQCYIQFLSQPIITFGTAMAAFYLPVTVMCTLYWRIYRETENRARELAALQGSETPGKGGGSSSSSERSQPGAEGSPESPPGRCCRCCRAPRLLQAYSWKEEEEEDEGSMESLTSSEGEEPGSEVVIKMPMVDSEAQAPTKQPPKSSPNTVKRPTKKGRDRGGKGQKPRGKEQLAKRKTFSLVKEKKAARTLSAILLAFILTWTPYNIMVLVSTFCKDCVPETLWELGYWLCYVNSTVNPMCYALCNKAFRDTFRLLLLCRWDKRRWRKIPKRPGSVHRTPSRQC
3',5'-cyclic-AMP phosphodiesterase 4B (Homo sapiens), sequence (Q07343 whole entry, looked up): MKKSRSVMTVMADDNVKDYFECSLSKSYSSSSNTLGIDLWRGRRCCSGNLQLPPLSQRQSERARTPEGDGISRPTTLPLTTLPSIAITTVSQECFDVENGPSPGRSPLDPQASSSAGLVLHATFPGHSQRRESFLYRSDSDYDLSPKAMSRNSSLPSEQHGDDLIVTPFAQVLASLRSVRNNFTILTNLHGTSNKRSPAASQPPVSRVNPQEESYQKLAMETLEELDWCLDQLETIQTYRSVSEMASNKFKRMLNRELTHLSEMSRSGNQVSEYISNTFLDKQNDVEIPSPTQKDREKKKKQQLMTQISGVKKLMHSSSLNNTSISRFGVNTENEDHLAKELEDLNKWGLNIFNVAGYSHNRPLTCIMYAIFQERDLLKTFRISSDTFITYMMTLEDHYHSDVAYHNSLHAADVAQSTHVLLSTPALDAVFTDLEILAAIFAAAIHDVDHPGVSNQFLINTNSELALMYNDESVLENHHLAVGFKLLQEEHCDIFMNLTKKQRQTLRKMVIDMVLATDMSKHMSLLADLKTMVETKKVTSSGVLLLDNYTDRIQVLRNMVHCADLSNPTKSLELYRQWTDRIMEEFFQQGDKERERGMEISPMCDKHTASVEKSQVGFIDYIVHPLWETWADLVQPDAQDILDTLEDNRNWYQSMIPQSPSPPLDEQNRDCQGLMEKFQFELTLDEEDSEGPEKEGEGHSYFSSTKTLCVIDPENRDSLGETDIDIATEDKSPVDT
Alpha-galactosidase A (Homo sapiens), sequence (P06280 whole entry, looked up): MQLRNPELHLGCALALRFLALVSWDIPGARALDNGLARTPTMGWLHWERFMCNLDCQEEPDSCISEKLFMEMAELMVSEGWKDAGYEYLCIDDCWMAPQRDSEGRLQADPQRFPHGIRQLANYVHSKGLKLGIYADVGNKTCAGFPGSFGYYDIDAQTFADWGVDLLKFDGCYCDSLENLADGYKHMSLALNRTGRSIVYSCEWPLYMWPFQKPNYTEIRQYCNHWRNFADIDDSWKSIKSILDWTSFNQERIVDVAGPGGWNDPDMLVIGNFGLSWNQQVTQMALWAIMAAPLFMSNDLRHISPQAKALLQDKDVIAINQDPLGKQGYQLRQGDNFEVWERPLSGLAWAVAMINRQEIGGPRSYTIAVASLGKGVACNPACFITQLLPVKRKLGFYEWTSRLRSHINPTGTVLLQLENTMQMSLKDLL
Cytochrome P450 1A2 (Homo sapiens), sequence (P05177 whole entry, looked up): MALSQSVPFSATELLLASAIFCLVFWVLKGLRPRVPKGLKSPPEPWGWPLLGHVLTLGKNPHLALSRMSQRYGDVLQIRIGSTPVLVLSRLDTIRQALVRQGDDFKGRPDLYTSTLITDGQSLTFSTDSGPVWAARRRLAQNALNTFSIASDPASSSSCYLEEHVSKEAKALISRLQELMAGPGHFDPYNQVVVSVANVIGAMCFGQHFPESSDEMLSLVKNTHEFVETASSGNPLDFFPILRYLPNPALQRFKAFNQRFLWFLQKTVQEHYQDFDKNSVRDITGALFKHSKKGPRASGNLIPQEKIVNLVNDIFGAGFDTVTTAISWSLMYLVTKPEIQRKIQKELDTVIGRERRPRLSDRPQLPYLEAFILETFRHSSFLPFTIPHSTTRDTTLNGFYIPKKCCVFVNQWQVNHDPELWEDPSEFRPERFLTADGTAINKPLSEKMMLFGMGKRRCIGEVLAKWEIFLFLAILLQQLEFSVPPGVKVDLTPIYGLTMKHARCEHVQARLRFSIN
Glucocorticoid receptor (Homo sapiens), sequence (P04150 whole entry, looked up): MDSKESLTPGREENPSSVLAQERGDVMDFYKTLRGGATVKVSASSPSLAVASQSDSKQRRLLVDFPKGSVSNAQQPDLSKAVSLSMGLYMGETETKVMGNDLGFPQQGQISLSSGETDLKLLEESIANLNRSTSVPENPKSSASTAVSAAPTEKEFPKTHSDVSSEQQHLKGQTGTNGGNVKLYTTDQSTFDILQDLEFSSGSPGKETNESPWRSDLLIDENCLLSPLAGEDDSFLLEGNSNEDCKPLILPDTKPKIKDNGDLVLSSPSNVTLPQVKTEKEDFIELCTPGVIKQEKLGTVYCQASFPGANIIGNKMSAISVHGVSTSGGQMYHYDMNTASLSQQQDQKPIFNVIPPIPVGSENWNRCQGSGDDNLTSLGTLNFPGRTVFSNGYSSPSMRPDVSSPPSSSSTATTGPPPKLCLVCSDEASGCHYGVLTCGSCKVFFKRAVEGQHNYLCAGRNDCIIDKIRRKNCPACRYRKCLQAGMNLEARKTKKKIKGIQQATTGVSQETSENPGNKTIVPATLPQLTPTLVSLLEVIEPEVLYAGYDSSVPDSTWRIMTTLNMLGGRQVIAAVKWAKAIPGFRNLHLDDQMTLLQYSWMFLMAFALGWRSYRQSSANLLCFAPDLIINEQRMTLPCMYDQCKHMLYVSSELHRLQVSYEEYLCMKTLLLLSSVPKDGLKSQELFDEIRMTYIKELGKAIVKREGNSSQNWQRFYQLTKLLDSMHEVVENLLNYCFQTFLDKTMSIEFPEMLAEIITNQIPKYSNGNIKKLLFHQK
Pyruvate kinase PKM (Homo sapiens), sequence (P14618 whole entry, looked up): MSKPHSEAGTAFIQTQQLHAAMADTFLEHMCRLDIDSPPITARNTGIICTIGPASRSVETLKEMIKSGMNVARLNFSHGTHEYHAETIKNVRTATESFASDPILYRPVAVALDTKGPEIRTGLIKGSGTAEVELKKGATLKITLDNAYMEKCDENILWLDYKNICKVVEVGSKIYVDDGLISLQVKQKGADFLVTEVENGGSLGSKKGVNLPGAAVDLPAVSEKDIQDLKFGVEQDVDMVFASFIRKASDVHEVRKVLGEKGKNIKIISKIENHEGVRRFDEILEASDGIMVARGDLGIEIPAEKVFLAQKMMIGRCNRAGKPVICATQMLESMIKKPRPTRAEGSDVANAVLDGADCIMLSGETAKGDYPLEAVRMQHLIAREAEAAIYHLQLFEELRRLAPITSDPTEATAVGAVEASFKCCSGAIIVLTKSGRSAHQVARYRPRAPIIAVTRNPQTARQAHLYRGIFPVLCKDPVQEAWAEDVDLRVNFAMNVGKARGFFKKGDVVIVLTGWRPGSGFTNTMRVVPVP
Lysosomal acid glucosylceramidase (Homo sapiens), sequence (P04062 whole entry, looked up): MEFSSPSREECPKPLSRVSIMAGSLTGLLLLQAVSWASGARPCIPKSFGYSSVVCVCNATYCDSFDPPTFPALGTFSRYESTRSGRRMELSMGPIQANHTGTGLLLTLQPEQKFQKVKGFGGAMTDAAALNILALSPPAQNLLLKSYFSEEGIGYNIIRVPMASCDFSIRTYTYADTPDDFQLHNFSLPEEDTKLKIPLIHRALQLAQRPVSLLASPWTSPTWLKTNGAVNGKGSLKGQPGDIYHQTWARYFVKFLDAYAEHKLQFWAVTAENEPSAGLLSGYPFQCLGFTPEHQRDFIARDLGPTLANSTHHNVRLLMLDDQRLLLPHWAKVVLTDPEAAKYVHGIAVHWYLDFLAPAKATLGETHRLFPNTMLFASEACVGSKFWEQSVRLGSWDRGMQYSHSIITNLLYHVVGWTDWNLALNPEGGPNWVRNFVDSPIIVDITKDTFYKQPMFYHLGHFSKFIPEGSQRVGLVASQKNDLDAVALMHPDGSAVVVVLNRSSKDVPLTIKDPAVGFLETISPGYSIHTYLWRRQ

In the case of `NC(=O)c1ncn([C@@H]2O[C@@H](CO)[C@@H](O)[C@H]2O)n1`, the activity change, negative = inhibition in [1] (setting [21]) was 18.3% [at 38 µM]; in assay [3], 17% [at 38 µM]. Moreover, the Potency result in assay [2], in [7] and in assay [8] was “inactive” each time. For the same compound, the activity, negative = inhibition in assay [4] (setting [21]) is -14.5% [at 38 µM]. For the same compound, the Potency in assay [5] and in assay [6] was > 46 µM throughout.

Turning to `N#CCCn1c(=O)c(-c2ccccc2)nc2cnc(N3CCNCC3)nc21`, the Potency was > 11.4 µM in assay [9], > 9.22 µM in [5], > 46 µM in assay [6] and 3.16 µM (active) in [10]. Besides, the Potency entry in assay [7] and in assay [8] was “inactive” in each case.

`C[N+]1(C)[C@@H]2CC(OC(=O)[C@@H](CO)c3ccccc3)C[C@@H]1[C@H]1O[C@H]12` (some centres not stated): the Potency in [9] is > 11.4 µM.

As to `NC(=S)NCCC[C@@H](N)C(=O)O`, the results for the activity change, negative = inhibition in [1] (setting [21]) and in assay [3] were 4.46% [at 38 µM] and 4.17% [at 38 µM], respectively. Besides, the Potency entry in [2], in assay [7], in assay [8], in assay [12], in assay [14] and in assay [18] was “inactive” each time. The activity, negative = inhibition in assay [4] (setting [21]) is -8.44% [at 38 µM]. Moreover, the Potency in [5] and in assay [6] was > 46 µM in each case. In addition, the compound was called inactive in [11], in [13], in [15], in assay [16] and in [17].

On to `CN1C[C@H](c2ccccc2)C(O)([C@]2(c3ccccc3)CN(C)C[C@@H](c3ccccc3)C2=O)[C@H](c2ccccc2)C1` (some centres not stated), for which the activity change, negative = inhibition was 0.442% in assay [1] (setting [21]) and -6.86% in assay [3]. Further, the Potency entry in [2], in assay [7] and in [8] was “inactive” throughout. In assay [4] (setting [21]), the activity, negative = inhibition is 10%. Also, the Potency was > 46 µM in [5] and > 9.22 µM in assay [6].

On to `O=[N+]([O-])c1ccc(CSc2ncnc3c2ncn3[C@@H]2O[C@@H](CO)[C@@H](O)[C@H]2O)cc1`, for which the activity change, negative = inhibition in [1] (setting [21]) was -12.2% [at 38 µM]; in assay [3], 11% [at 38 µM]. Also, the Potency result in assay [2], in [7], in [8], in [14] and in [18] was “inactive” each time. Also, the activity, negative = inhibition in assay [4] (setting [21]) was 29.7% [at 38 µM]. The Potency in assay [5] and in [6] was > 46 µM throughout. Moreover, the result in assay [11], in [13], in [15], in assay [16] and in assay [17] was inactive.

As for `O=C1OC(=O)[C@@H]2[C@@H]1[C@@H]1CC[C@H]2O1`, the activity change, negative = inhibition is 4.01% [at 38 µM] in [1] (setting [21]) and 5.96% [at 38 µM] in assay [3]. Further, the Potency entry in assay [2], in assay [7], in assay [8], in [19], in assay [20] and in assay [14] was “inactive” throughout. In [18], the Potency result is “inactive”. Moreover, in [4] (setting [21]), the activity, negative = inhibition was -11.3% [at 38 µM]. Moreover, the Potency in assay [5] and in [6] was > 46 µM each time. Further, the compound was classed as inactive in [11], in assay [15], in assay [16] and in assay [17].

With `CN1[C@@H]2CC[C@H]1CC(OC(=O)[C@@H](CO)c1ccccc1)C2` (some centres not stated), the activity change, negative = inhibition in [1] (at 17.2 µM (top of the series)) is -0.827% and 1.39%; in assay [1] (at 38 µM (top of the series)) it was 10.7% and -6.14%; in assay [3], -38.1% [at 17.2 µM] (active). Further, the activity, negative = inhibition in [4] (at 17.2 µM (top of the series)) was 10.3% and 3.29%; in [4] (at 38 µM (top of the series)) it was 27.8% and 8.42%. Besides, the Potency entry in [7] and in assay [18] was “inactive” in each case. Moreover, the outcome in assay [11], in assay [13], in [15], in assay [16] and in assay [17] was inactive.
